An excerpt weighted towards active compounds, which were near 9% of everything screened.
KinaseGlo FLuc: Counterscreen for Luciferase (Kinase-Glo TM) Inhibition; Potency, µM (titrated, usually from 38.3 µM), usual class: inhibitors; Kinase-Glo luciferase, ATP luminescence, 8 min; actives 0.28% (n = 200,000); AID 1379, 2008; active means well fitted curve in the direction sought with a large enough effect; inconclusive means small, poorly fitted or top-dose-only effect, or another doubt; inactive means no such curve, though single readings can be large; an effect the other way counts as inactive or inconclusive; further: nearly all actives have a fitted effect of over 60% in size
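Light output from Kinase-Glo luciferase with luciferin and 10 uM ATP in 50 mM imidazole pH 7.2, KCl, MgCl2, Tween 20, BSA; compound pin-delivered, 8-min ambient incubation, then luminescence read.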
HPGD inh: qHTS Assay for Inhibitors of HPGD (15-Hydroxyprostaglandin Dehydrogenase); 15-hydroxyprostaglandin dehydrogenase [NAD(+)] (Homo sapiens), P15428; purified HPGD, NADH fluorescence kinetic, PGE2 substrate; Potency, µM, hits mostly inhibitors; actives 4.3% (n = 150,000)
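20 nM HPGD preincubated 15 min at room temperature with compound in 50 mM Tris-HCl pH 8, 0.01% Tween 20. Started with 1 mM NAD+ and 30 uM prostaglandin E2; NADH fluorescence (360/450 nm) read 5 times over 30-s intervals, last minus first.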
ALDH1A1 inh: qHTS Assay for Inhibitors of Aldehyde Dehydrogenase 1 (ALDH1A1); Purified ALDH1A1, NADH fluorescence, propionaldehyde substrate; actives 7.3% (n = 220,000); Aldehyde dehydrogenase 1A1 (Homo sapiens), P00352; Potency, µM (doses to about 75.3 µM), hits mostly inhibitors; AID 1030, 2008
Target sequence (P00352 whole entry, looked up): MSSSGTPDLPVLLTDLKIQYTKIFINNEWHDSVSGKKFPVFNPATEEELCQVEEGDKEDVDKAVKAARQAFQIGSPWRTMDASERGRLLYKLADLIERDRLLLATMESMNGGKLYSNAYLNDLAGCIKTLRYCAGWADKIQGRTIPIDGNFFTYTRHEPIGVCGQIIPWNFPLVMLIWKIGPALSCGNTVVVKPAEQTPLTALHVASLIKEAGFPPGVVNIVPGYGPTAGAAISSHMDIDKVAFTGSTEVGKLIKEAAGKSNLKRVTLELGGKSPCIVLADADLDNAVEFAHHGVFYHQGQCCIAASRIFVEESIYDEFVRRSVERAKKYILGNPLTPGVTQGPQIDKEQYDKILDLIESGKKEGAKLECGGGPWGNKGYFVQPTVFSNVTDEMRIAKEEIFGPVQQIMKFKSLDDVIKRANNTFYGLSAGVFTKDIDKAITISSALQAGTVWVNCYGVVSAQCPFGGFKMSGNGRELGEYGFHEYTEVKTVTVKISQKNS
Lamin A splicing: qHTS Assay for Modulators of Lamin A Splicing | HeLa LMNA splicing GFP/RFP minigene ratio, 48 h | Potency, µM (highest dose often 46.1 µM), usual class: inhibitors | actives 0.01% (n = 200,000) | AID 1487, 2009; active means well fitted inhibition curve with a large enough effect in the signal ratio, with a control signal flat, not every such curve was filed as active; inconclusive means small, poorly fitted or top-dose-only effect, or effect the other way, or a change in a side signal; the % refers to the signal ratio
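S3 HeLa cells stably expressing lamin A-EGFP splicing minigene plus DsRed2, 600 cells/well, 48 h compound exposure at 37C. Laser-scanning cytometry; analysed as GFP (500-530 nm)/RFP (575-640 nm) total intensity ratio; 0.5% DMSO vehicle.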
IMPase Li cell: qHTS Assay for Identifying the Cell-Membrane Permeable IMPase Inhibitors: Potentiation with Lithium. actives 0.35% (n = 210,000). CHO-M1 cells, IP1 TR-FRET (IP-One), carbachol + lithium. AID 1457, 2008. Potency, µM (series often up to 59.4 µM), usual class: inhibitors; active means well fitted curve in the direction sought with a large enough effect; inconclusive means small, poorly fitted or top-dose-only effect, or another doubt; inactive means no such curve, though single readings can be large; an effect the other way counts as inactive or inconclusive;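 further: IP1 builds up when IMPase is blocked and the TR-FRET signal falls; nearly all actives have a fitted effect of over 50% in size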
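CHO cells stably expressing M1 receptor (2000/well, cultured 16–30 h) treated 30 min at 37C with compound plus low lithium. Cytosolic IP1 by TR-FRET (665/620 ratio and 620 channel) after 10 min lysis; AC50 by Hill fit.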
A number is an active result; - = inactive; ? = inconclusive; . = no result given; ! = not active in a repeat; [ ] = another dose, or the depositor's remark. Unless noted, the call rests on the fitted dose curve; in most records, active means well fitted inhibition curve with a large enough effect (not every such curve was filed as active); inconclusive means small, poorly fitted or top-dose-only effect, or another doubt; inactive means no such curve, though single readings can be large or run the other way.

SMILES	KinaseGlo FLuc	HPGD inh	ALDH1A1 inh	Lamin A splicing	IMPase Li cell
CC(C(=O)NCc1ccccc1)N1Cc2ccccc2C1=O (stereo not given)	.	.	.	-	.
Cc1cccc(CN2C(=O)CCSc3ccc(Cl)cc32)c1	-	-	14µM	-	-
COc1cc(C(=O)NC(=S)Nc2ccc3c(c2)C(=O)N(C)C3=O)cc(OC)c1OC	-	-	1µM	-	-
CCn1c(=O)c(C(=O)NC(C)C)c(O)c2ccccc21	-	-	12.6µM	-	-
Nc1nc(N)c2nc(-c3ccccc3)c(N)nc2n1	-	?	?	?	13µM!
Cc1ccc2c(c1)nnn2C1CCN(CC(=O)NNC(=O)c2ccco2)CC1	-	.	-	-	-
O=C(CN1CCCCC1)Nc1ccc(N2CCCCCC2)cc1	-	.	?	?	-
O=c1[nH]c2ccc(Cl)cc2c(-c2ccccc2)c1SC(=S)N1CCOCC1	-	20µM	8.9µM	-	-
CCOC(=O)C1CCCN(Cc2ccccc2F)C1 (stereo not given)	-	-	11µM	-	-
Cc1ccc(C(=C2C3C=CC2C2C(=O)NC(=O)C32)c2ccc(C)cc2)cc1 (stereo not given)	-	-	0.891µM	-	-
CN(C)N1C(=O)CC(N2CCCC2)C1=O (stereo not given)	-	.	22µM	.	-
CCN(C(=O)CSc1nnc(-c2ccccc2)n1C)C1CCS(=O)(=O)C1 (stereo not given)	-	.	-	.	-
O=C(Nc1ccccc1)c1ccc(-c2ccccc2Cl)o1	-	-	-	?	-
c1ccc(CN2CCN(CCOCCOc3ccc4c(c3)CCC4)CC2)cc1	-	.	-	.	-
COc1ccccc1N1CCN(C(c2cc3ccc(C)cc3[nH]c2=O)c2nnnn2C2CCCC2)CC1 (stereo not given)	-	-	25.1µM	-	-
Fc1cccc(CSc2ncnc3c2ncn3[C@H]2CCCS2)c1	-[7.66 µM]	-	-[13.5 µM]	.	-
Cc1cccc(C(=O)N2CCc3cc(CNC(=O)CCc4ccccc4)ccc32)c1	.	.	.	-	.
O=C1C(c2ccc(F)cc2)N(CCc2ccc(Cl)cc2)C(=O)CN1C1CCCCCC1 (stereo not given)	.	.	.	-	.
c1ccc(-c2nn3c(Cn4nnc5ccccc54)nnc3s2)nc1	-	7.1µM	3.2µM	-	-
S=c1[nH]nc(-c2ccco2)n1/N=C/c1ccc(Cl)cc1	-	3.5µM	22µM	?	-
C[N+](C)(C)c1cc2c(nn1)Nc1ccccc1S2	-[7.66 µM]	?	-[13.5 µM]	.	-
O=C(CCSc1ccc(Cl)cc1)c1cccs1	-	20µM	0.355µM	?	-
C=C1C(=O)OC2C[C@@]3(C)CCCC(=C)[C@@H]3CC12 (stereo not given in full)	-	-	-	.	-
CSc1ccccc1NC(=O)CN1CC(C)OC(C)C1 (stereo not given)	-	.	-	-	-
O=C(NNC(=S)Nc1ccccc1)C1CCCCC1	-	.	-	.	-
SMILES	KinaseGlo FLuc	HPGD inh	ALDH1A1 inh	Lamin A splicing	IMPase Li cell
CCN1C(=O)/C(=C\c2nc3ccccc3c(=O)n2CC)c2ccccc21	-	.	14.1µM	?	-
Cc1cc(C)cc(NC(=O)N2CCN(c3cc(-c4noc(C)n4)ccc3C)CC2)c1	.	.	.	-	.
N#C/C(=C/c1ccc2c(c1)OCO2)C(=O)Nc1ccc(O)cc1	-	.	-	.	-
c1ccc(N2CCN(c3cnc4ccccc4n3)CC2)cc1	-	22.4µM	?	-	-
N#CC1=C(SCC(=O)c2ccc(Cl)cc2)NC2=C(C(=O)CCC2)C1c1ccco1 (stereo not given)	-	-	28.2µM	-	-
COc1ccc(C(=O)N2CCC3(CCN(Cc4ccccc4OC)CC3)CC2)cc1	-	-	-	.	-
CN1CCCc2cc3c(C(F)(F)F)cc(=O)oc3nc21	-	?	?	-	10µM
CN1CCN(c2ncc3nc(-c4cccs4)c(=O)n(Cc4ccc(F)cc4)c3n2)CC1	.	.	-	-	?
CCc1nnc(NC(=O)C2CCN(c3cnccn3)CC2)s1	-	-	?	-	-
CCCOc1ccc(OCCSc2nnc(N)s2)cc1	-	5µM	-	?	-
CCOc1cc(C)c(C(C)C)cc1S(=O)(=O)N1CCOCC1	-	-	3.5µM	-	-
